An excerpt weighted towards active compounds, which were near 1.6% of everything screened.
Vif imaging: HIV Vif self-association inhibitors, primary screen, imaging, HEK293T, single point | HEK293T cells, Vif self-association by quenched fluorescence, 24 h | inhibition, % at 7.49 µM | 340,000 compounds, 0.35% hits | AID 602346, 2012; in the data active = inhibition above about 50%, passing the limit was not always enough; inconclusive = no clear call, values can overlap the other calls; inactive = below about 31%
Myeloid diff 2: induction of myeloid progenitor differentiation, primary screen, cell-based, flow cytometry, MLPCN library. ER-HoxA9 myeloid progenitors, lysozyme-GFP differentiation. calls only at 10 µM. 360,000 compounds, 1% hits. AID 624256, 2012;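 active = normalized GFP-positive differentiation at or above the plate's own cutoff, the solvent-only control mean plus 3 SD; inconclusive = no clear call, values can overlap the other calls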;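 note: cells exposed to compound for four days before flow analysis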
Glyco luc inh: increase of ERlucT glycosylation luciferase signal, primary screen, N-linked glycosylation inhibitor project, D54 ERlucT cells, luminescence, set 2 | D54 ERlucT glycosylation luciferase reporter, 24 h; percent of 100 nM tunicamycin response | reporter increase, % at 12.5 µM | 360,000 compounds, 0.23% hits | AID 588692, 2011;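 active = mean luciferase reporter signal, scaled so untreated is 0 and the glycosylation-blocking control 100, at or above a set limit in every replicate; inconclusive = mean reaches the limit but not every replicate does; inactive = mean below the limit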;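 note: luciferase carries N-glycosylation sites so blocking glycosylation raises the light; 0% = median of neutral control wells and 100% = median of 100 nM tunicamycin wells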
ABCB6 inh 2: ABCB6 transporter inhibitors, primary screen, K562-ABCB6 cells, flow cytometry, MLPCN library; K562-ABCB6 porphyrin accumulation, 1 h; active compounds read low; fluorescence ratio to DMSO, % at 10 µM; 360,000 compounds, 0.19% hits;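 active = fluorescence ratio to DMSO below 75%, the collection mean minus 3 SD; inconclusive = too few cells collected in the well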;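 note: signal is porphyrin accumulated inside mitochondria; 100% equals median channel fluorescence of DMSO control wells; lower ratio means ABCB6 inhibition with less porphyrin fluorescence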
RAD54 branch: inhibitors of human RAD54 branch migration, primary screen, biochemical, fluorescence, single point | DNA repair and recombination protein RAD54-like (Homo sapiens), Q92698 | RAD54 Holliday junction branch migration, FAM/BHQ fluorescence | inhibition, % at 10.4 µM | 360,000 compounds, 0.14% hits;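 active = mean normalized replicate activity at least 40 and at least half of replicates scoring 40 or more; inconclusive = only one of the two criteria met; inactive = mean below 40 and under half of replicates reaching 40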;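 note: 0% = median of neutral control wells and 100% = median of positive control wells; inhibitors cause a drop in the FAM fluorescence signal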
Target sequence (Q92698 whole entry, looked up): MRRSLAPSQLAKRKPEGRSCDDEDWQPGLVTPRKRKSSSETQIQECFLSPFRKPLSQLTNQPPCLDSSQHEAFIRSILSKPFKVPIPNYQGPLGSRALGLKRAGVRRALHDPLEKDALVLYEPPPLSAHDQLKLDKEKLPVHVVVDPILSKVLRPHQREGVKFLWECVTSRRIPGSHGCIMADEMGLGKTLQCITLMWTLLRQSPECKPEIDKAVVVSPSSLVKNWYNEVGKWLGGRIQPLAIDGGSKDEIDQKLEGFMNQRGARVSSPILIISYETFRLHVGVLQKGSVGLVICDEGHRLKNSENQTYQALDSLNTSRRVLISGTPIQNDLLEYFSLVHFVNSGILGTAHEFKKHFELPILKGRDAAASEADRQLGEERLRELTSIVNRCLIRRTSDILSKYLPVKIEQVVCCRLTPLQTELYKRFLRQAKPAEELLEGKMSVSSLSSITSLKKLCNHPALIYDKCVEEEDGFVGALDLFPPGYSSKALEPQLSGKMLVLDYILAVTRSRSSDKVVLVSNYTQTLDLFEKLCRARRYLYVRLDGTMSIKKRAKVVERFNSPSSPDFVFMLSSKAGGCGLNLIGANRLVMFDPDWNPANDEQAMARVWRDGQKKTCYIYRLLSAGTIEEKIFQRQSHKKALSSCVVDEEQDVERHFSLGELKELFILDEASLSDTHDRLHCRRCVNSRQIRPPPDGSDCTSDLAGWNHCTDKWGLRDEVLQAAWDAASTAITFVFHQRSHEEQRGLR
An asterisk follows results filed as active; i = inactive; ? = inconclusive; . = no result given; + = active, no number.

SMILES	Vif imaging	Myeloid diff 2	Glyco luc inh	ABCB6 inh 2	RAD54 branch
CCS(=O)(=O)c1ncc(Cl)c(C(=O)Nc2ccc(S(=O)(=O)N3CCC(C)CC3)cc2)n1	18.6	.	-25.0	44.0*	13.0
COc1cc(C)c(C(=O)CC(=O)c2c(C)cc(OC)cc2C)c(C)c1	-1.1	+	-9.1	96.0	2.3
N#CCC(=O)Nc1ccc(C(=O)OCC(=O)C23CC4CC(CC(C4)C2)C3)cc1	.	+	-2.7	98.0	-4.3
Cc1ccc(Nc2nc3ccccc3c(=O)s2)cc1C	-3.1	i	-2.2	99.0	1.0
O=C(CSc1nc2ccc(Cl)cc2[nH]1)c1c[nH]c2ccccc12	0.6	i	2.7	100.0	-4.5
Cn1c(SCC(=O)c2ccccc2)nnc1-c1ccccn1	-3.7	i	-3.6	98.0	-9.0
CN(C)CC(=O)N[C@@H]1C=C[C@@H](CC(=O)NCc2ccc(Cl)cc2)O[C@H]1CO	.	.	.	.	-2.7
c1ccc2c(-c3nc4ccccc4[nH]3)cccc2c1	0.3	?	28.4*	98.0	.
CCCSc1ccc2nc(NC(=O)OC)[nH]c2c1	159.7*	?	10.0	94.0	-10.6
CN1CCN(C(=O)c2ccc3c(c2)N(Cc2ccc(Cl)cc2)C(=O)c2ccccc2S3=O)CC1 (stereo unspecified)	-4.6	+	2.1	91.0	5.8
O=C(O)c1ccc(CSc2nc3ccccc3[nH]2)cc1	17.7	i	1.1	101.0	-2.9
O=S1(=O)N=C(N(CCO)/N=C/C=C/c2ccccc2)c2ccccc21	-0.7	+	1.2	102.0	-1.2
Fc1ccc(-c2cn3cc(C(F)(F)F)cc(Cl)c3n2)cc1	7.5	i	-10.9	88.0	1.2
O=c1cc(N=Nc2ccc(Cl)cc2)[nH]c(=O)[nH]1	-1.2	?	70.3*	102.0	1.0
O=C(Nc1ccc(N2CCCCC2)c(Cl)c1)c1cccnc1	.	+	-10.3	143.0	-20.5
COc1ccc(CCN(/C=C2\Sc3ccccc3C2=O)C(C)=O)cc1OC	-1.7	+	1.5	157.0	-4.9
Cc1cc(NS(=O)(=O)c2ccc(NC(=O)c3ccc(Cl)cc3Cl)cc2)no1	55.2*	i	1.4	106.0	8.8
CCCCn1c(/C=N/Nc2nc3ccccc3[nH]2)nc2ccccc21	-13.2	+	0.0	91.0	.
COc1ccc(CNC(=O)C[C@H]2CC[C@@H]3[C@@H](COc4ccc(NC(C)=O)cc4C(=O)N3C)O2)cc1	.	.	.	.	-10.3
CCCCN1CCNC[C@@H]1Cc1ccc(O)cc1	.	+	1.8	104.0	5.7
Cc1[nH]c2ccccc2c1/C=N/Nc1ccc([N+](=O)[O-])cc1	i	+	-5.0	i	.
O=C(c1ncn(Cc2ccccc2)c1C(=O)N1CCN(c2ccccc2)CC1)N1CCN(c2ccccc2)CC1	-0.3	i	49.6*	99.0	-18.5
C[C@H](NC(=O)[C@H]1[C@H](CO)[C@H]2Cn3c(cccc3=O)[C@H]2N1CC1CC1)c1ccccc1	.	.	.	.	5.5
O=C(CCCCn1c(=O)[nH]c2ccccc2c1=O)N1CCN(c2cccc(C(F)(F)F)c2)CC1	.	i	-4.3	92.0	0.0
O=C(Nc1ccccc1)N[C@@H]1CC[C@H](CCNS(=O)(=O)c2cccc(F)c2)O[C@H]1CO	.	.	.	.	0.8
SMILES	Vif imaging	Myeloid diff 2	Glyco luc inh	ABCB6 inh 2	RAD54 branch
Cc1cccn2c(=O)c3cc(C(=O)NCc4ccco4)c(=N)n(CCc4ccccc4)c3nc12	2.3	i	52.6*	101.0	.
CCOC(=O)c1c(NC(=O)CCC(=O)N2CCOCC2)sc2c1CC(C)(C)OC2	55.5*	i	-3.1	96.0	-6.4
C[C@@H]1CN([C@H](C)CO)C(=O)c2cc(NC(=O)Nc3ccc(C(F)(F)F)cc3)ccc2O[C@@H](C)CCCCO[C@@H]1CN(C)S(=O)(=O)c1ccc(F)cc1	.	.	.	.	-4.3
COCCN=C1N[C@@H](c2ccc(Br)cc2)C(C(=O)OC)=C(C)N1Cc1ccccc1	-2.9	+	-0.3	97.0	0.3
Cc1ccc(-n2c(-c3ccc(Cl)cc3)n[nH]c2=S)c(C)c1	-11.2	+	-0.1	100.0	-13.2
O=C1NC(=O)c2cc(Br)cc3cccc1c23	-1.7	i	8.0	96.0	.
CC(C)NC(=O)NCC[C@H]1CC[C@H](NS(=O)(=O)c2ccc(-c3ccccc3)cc2)[C@H](CO)O1	.	.	.	.	0.2
CN(C)C(=O)C[C@H]1CC[C@H]2[C@@H](COc3ccc(NC(=O)c4ccc(F)cc4)cc3C(=O)N2C)O1	.	.	.	.	0.7
Cc1ccc(OCc2ccccc2C)c([N+](=O)[O-])n1	25.9	+	-1.1	101.0	1.8
Nc1c(C(=O)Nc2ccc(S(=O)(=O)N3CCCC3)cc2)sc2nc3ccc(OC(F)(F)F)cc3cc12	95.6*	i	99.6*	229.0	-29.0
C[C@H](CO)N1C[C@H](C)[C@H](CN(C)C)Oc2ccc(NC(=O)CCN3CCOCC3)cc2C1=O	.	.	.	.	2.3
CCOC(=O)c1ccc(-c2ccc(/C=N/NC(=O)CN(c3cccc(C)c3)S(C)(=O)=O)o2)cc1	5.3	i	28.2*	94.0	.
COc1ccc(NC(=O)N(C)C[C@@H]2Oc3ccc(NC(=O)Cc4cn(C)c5ccccc45)cc3CC(=O)N([C@@H](C)CO)C[C@@H]2C)cc1	.	.	.	.	0.2
Cn1c(=O)c(NCCc2ccccc2)c2c3c(cccc31)C(=O)c1ccccc1-2	i	+	-2.3	i	-280.6
COc1ccc(-c2c(C)nn3c(N4CCOCC4)cc(C)nc23)cc1OC	-9.0	+	1.7	106.0	-3.5
NC(=O)CC(NC(=O)c1ccc(Br)cc1)c1ccc(NC2CCCCCC2)c([N+](=O)[O-])c1 (stereo unspecified)	70.5*	i	13.8	97.0	-1.9
CCOc1ccc(OCc2ccc(C(=O)Nc3cccnc3)cc2)cc1	-16.2	i	-4.8	80.0	7.5
COc1ccc(C(=O)c2ccc(N(C)C)cc2)c(OC)c1	-2.7	.	14.8	99.0	2.4
O=C1C=CC(=O)N1c1ccccc1N1C(=O)C=CC1=O	157.1*	i	0.7	98.0	3.2
CCN1CC=C2C(C#N)=C(N)C(C#N)(C#N)C(CCc3ccccc3)C2C1 (stereo unspecified)	79.3*	i	2.7	98.0	-25.8

Compound activity as filed in PubChem.
